Measurements from the OligoGym collection.

molecular target: OTOP1; experiment: pooled miR-30 sensor sort-seq; sequence = guide strand; details: shRNA
Note: reference of the scale not given here.

Sequence | sensor-assay potency score (higher = more potent)
TCGTCTATCCTGTAAATCCGGA | -0.834
TTGCAGACTGTGACCACCCGAA | 0.116
AAACAATGTGATACTACCGCGC | -0.348
AAAACTGTTGTTATGTTCCCAA | -0.801
TTGAGTTGGTGCTTTGACTCAT | 0.454
TTCCTCAGGACTTTTCTCTTGG | 0.566
TTGAACTGCATCTTCTGGTGCT | 0.911
TTGCAGAGGAACAAGAAGGCTG | -0.195
TAGAACATGATGAGTGCCGACT | -0.938
TGATACTCTATGTTGAAGGGGT | 0.574
AAGCACAGCAGGTCGCTCTTGC | 0.0599
TTGGTGCTTTGACTCATTGAGG | -1.32

molecular target: OTOP2; experiment: as above; details: shRNA

Sequence | sensor-assay potency score (higher = more potent)
ATCCACAGAATGACATTGCAGA | -0.488
AAGCAGACAATGTTGAAGCTGT | 0.428
TTGAACCTCGTAGATGATGAAG | -1.6
TAGATGACCAGGGCCTGCCTGG | -1.42
TCCACCTCCACTGTGTTGCTGA | -0.748
TAGAAGAGGATCCAGAGCGTTG | -1.26
TTGGTGGTGAGTGTGAACATGA | -0.459
TTCCACATGACATACAGCATGG | -1.01
TCGATGATAAACATGTTCTGGA | 0.252
TTGCCAGCAGCATCATCGCAGT | -1.22
TAGAAATCCACCTCCACTGTGT | 0.657
TTGGTGCACAGATTCATCCACC | -1.03
